Source: PubChem BioAssay (Broad Institute)
CD40 NFkB inh: CD40 pathway inhibition in BL2 cells | BL2 NF-kB luciferase reporter, CD40L-induced, 4 h | inhibition, % at 10 µM | AID 1053188 | 83,000 tested, 0.94% active;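 active means mean inhibition of at least 50% with a set share of replicates also reaching that level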;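 further: 0% = neutral control wells and 100% = IKK inhibitor VII at 50 µM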
* hit, by the source's call; ! = not active in a repeat; [ ] = another dose, or the depositor's remark. Shown is part of a subset that was picked to be rich in hits.

SMILES	CD40 NFkB inh
COc1cccc(NC(=O)N2CC(=O)N3[C@H](CO)[C@@H](c4ccc(C#CCC5CCCC5)cc4)[C@H]3C2)c1	64*[25 µM]
CC(=O)N(C)C[C@H]1Oc2c(NC(=O)NC(C)C)cccc2C(=O)N(C)C[C@@H]1C	-2
Cc1cnc(C(=O)OC(C)C(=O)Nc2ccc(Cl)cn2)cn1 (centres undefined)	7
N#C[C@H]1[C@@H](c2ccc(C#Cc3cccc(F)c3)cc2)[C@@H](CO)N1C(=O)C1CCCC1	1
CC(=O)Nc1ncnc2c1c(-c1ccc(Cl)cc1)nn2C(C)(C)C	7
CCCCCCCCNC(C)C(O)c1ccc(SC(C)C)cc1 (centres undefined)	39*
COC(=O)c1ccc(N)cc1O	26
COc1ccc(NC(=O)Nc2ccc3c(c2)[C@@H]2C[C@H](CC(=O)N4CCN(C)CC4)O[C@@H](CO)[C@@H]2O3)cc1	-3[25 µM]
O=C(c1ccccc1F)N1CC2(C1)[C@H](c1ccccc1)[C@@H](CO)N2CC1CCOCC1	2[25 µM]
O=C(c1ccccc1F)N1C[C@@H]2[C@H](c3ccccc31)[C@@H](CO)N2C(=O)c1ccc(F)cc1	3[25 µM]
CC(C)NC(=O)N(C)C[C@@H]1Oc2ccc(NS(C)(=O)=O)cc2CC(=O)N(C)C[C@H]1C	3
O=C1C[C@H](c2ccccc2)C(=O)N[C@@H](c2ccccc2)C/C=C\C[C@@H](c2ccccc2)N1	60*[25 µM]
C=C1C(=O)OC2C=C(CO)C3OC3C3OC3(C)CC(OC(=O)/C(=C/C)COC(C)=O)C12 (centres undefined)	101*
O=C(Nc1ccc(Cl)cc1)N1C[C@H]2[C@@H](c3ccccc31)[C@@H](CO)N2CC1CCCCC1	10[25 µM]
COCC#Cc1ccc([C@H]2[C@@H](CO)N3C(=O)CN(C(=O)c4ccncc4)C[C@H]23)cc1	2[25 µM]
CC1CCN(S(=O)(=O)c2ccc3c(c2)C(Cl)(Cl)C(=O)N3)CC1	53*
Cc1oc(-c2nc3ccccc3n2C)cc1C(=O)c1ccccc1	62*
CS(=O)c1ccccc1O (centres undefined)	12
CO[C@H](CN(C)C(=O)c1cc(Cl)cc(Cl)c1)[C@@H](C)CN(C(=O)Nc1ccc(F)cc1)[C@H](C)CO	-12[25 µM]
NS(=O)(=O)c1ccc(N/N=C/c2ccccn2)c([N+](=O)[O-])c1	2
O=C(C[C@H]1C[C@@H]2c3cc(NC(=O)NC4CCCC4)ccc3O[C@@H]2[C@H](CO)O1)NCc1cccnc1	0
CCCc1cn(CC[C@H]2CC[C@@H](NC(=O)Cc3cccnc3)[C@H](CO)O2)nn1	-3
COc1ccc(NC(=O)N2C[C@@H]3N[C@H](C2)C3c2ccc(-c3cncnc3)cc2)cc1 (some centres undefined)	19
Cc1ccc(S(=O)(=O)CC#CCOC(=O)c2ccc([N+](=O)[O-])cc2)cc1	89*
C[C@H](CO)N1C[C@H](C)[C@H](CN(C)C(=O)Nc2ccc3c(c2)OCO3)OCc2cn(nn2)CCCC1=O	-12[25 µM]
SMILES	CD40 NFkB inh
CCn1cc(S(=O)(=O)Nc2ccc3c(c2)OCCO3)cn1	76*
CO[C@@H]1CN(C)C(=O)c2cc(NC(=O)NC3CCCCC3)ccc2OC[C@@H](C)NC[C@@H]1C	-9
COC(=O)c1cc(=O)c2ccc(OC)cc2o1	-4
CCC(=O)N1[C@H](CO)[C@@H](c2ccc(C3=CCCC3)cc2)[C@H]1CNC(=O)CN(C)C	-1
CCS(=O)(=O)N1CC(=O)N2[C@@H](CO)[C@H](c3ccc(-c4cccc(F)c4)cc3)[C@@H]2C1	-6
COc1ccccc1C(=O)N1C[C@H]2[C@@H](c3ccccc31)[C@H](CO)N2C(=O)C1CCCC1	4
CN(C)C(=O)[C@@H]1[C@@H](CO)[C@@H]2Cn3c(ccc(-c4ccncc4)c3=O)[C@@H]2N1Cc1ccccc1	3[25 µM]
COCC#Cc1ccc([C@H]2[C@H](CO)N3C(=O)CN(C(=O)C4CCCCC4)C[C@@H]23)cc1	1[25 µM]
O=C(O)[C@@H]1[C@@H](CO)[C@@H]2Cn3c(ccc(/C=C/c4ccccc4)c3=O)[C@@H]2N1C(=O)C1CCCC1	8[25 µM]
Cc1noc(C)c1S(=O)(=O)Nc1ccc2c(c1)C(=O)N([C@H](C)CO)C[C@H](C)[C@H](CN(C)C(=O)Nc1cccc3ccccc13)OCCCC[C@@H](C)O2	-10[25 µM]
COc1ccc(NC(=O)N2C[C@@H]3N[C@H](C2)C3c2ccc(-c3cccc(OC)c3)cc2)cc1 (some centres undefined)	-25
O=C(C1CC1)N1C[C@@H]2N[C@H](C1)C2c1ccc(-c2cccc(F)c2)cc1 (some centres undefined)	60*!
C[C@@H]1CN([C@@H](C)CO)C(=O)c2cc(NC(=O)Nc3ccc(C(F)(F)F)cc3)ccc2O[C@@H](C)CCCCO[C@@H]1CN(C)CC1CCCCC1	12[25 µM]
O=C(Nc1ccccn1)c1ccc(C(=O)c2ccccc2)cc1	-13
COc1ccc(NC(=O)N2CCCCN3[C@H](CO)[C@H](c4ccc(C#Cc5ccccn5)cc4)[C@H]3C2)cc1	-14[25 µM]
COc1cccc(C(=O)Nc2ccc3c(c2)C(=O)N(C)C[C@@H](OC)[C@@H](C)CN(C(=O)C2CCCC2)[C@H](C)CO3)c1	8
Cc1noc(C)c1NC(=O)N(C)C[C@H]1OCc2ccccc2-c2c(n(C)c3ccccc23)C(=O)N([C@H](C)CO)C[C@H]1C	3[25 µM]
C[C@H]1CN([C@@H](C)CO)C(=O)c2ccccc2-c2ccccc2CO[C@H]1CN(C)Cc1ccc(Oc2ccccc2)cc1	59*[25 µM]
COc1ccccc1-c1ccc(C2[C@H]3CNC[C@@H]2N3S(=O)(=O)c2ccc(C)cc2)cc1 (some centres undefined)	-11
O=C(c1cccc(OCc2ccccc2)c1)N1CCOCC1	-8
